Assay outcomes from PubChem BioAssay.
CHX counter – counter-screen hit for Shiga toxin inhibitors, cycloheximide; max response, %; cell reporter, cycloheximide protein synthesis inhibition counterscreen; actives 12% (n = 300,000); in the data active = max response mostly above about 13%, no sharp cut-off; inactive = mostly below about 14%; also: read at 38.3 µM for the half of the compounds with a filed dose; 0% is about no effect
TbPYK inhibitor – T. brucei pyruvate kinase inhibition | Q57TT1 | TbPYK enzyme, Kinase-Glo Plus ATP luminescence, 45 min | Potency, µM (top dose mostly 76.8 µM), for the others: at the highest dose activity, negative = inhibition, usual class: inhibitors | actives 0.12% (n = 410,000) | AID 624173; also: potency is read from the fitted curve at half-maximal effect; % is scaled to controls: 0 for no effect and ±100 for the full control effect; nearly all actives have a fitted effect of over 50% in size
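T. brucei PYK with substrate was exposed to pin-transferred compounds across a concentration series, then started with 130 uM ADP (final). After 45 min at room temperature, Kinase-Glo Plus luminescence was read, normalized and curve-fitted.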
Shiga toxin inh – inhibitors of Shiga toxin in Vero cells. inhibition, % at 38.7 µM. actives 9.2% (n = 290,000). Vero cells, Shiga toxin protein synthesis inhibition reporter. AID 2315; in the data active = inhibition mostly above about 28%, no sharp cut-off; inactive = mostly below about 43%; also: 0% is about no effect
LmPK inhibitor – blocks Leishmania mexicana pyruvate kinase activity. actives 0.37% (n = 290,000). Potency, µM (series often up to 57.5 µM), for inactives: at the top dose activity change, negative = inhibition, hits mostly inhibitors. purified LmPK, Kinase-Glo ATP luminescence, 1 h. Q27686; also: potency is read from the fitted curve at half-maximal effect; % is scaled to controls: 0 for no effect and ±100 for the full control effect
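Pyruvate kinase activity monitored as ATP production (luciferase luminescence). Conditions: 0.1 nM enzyme, 0.5 mM PEP, 0.1 mM ADP, 1 h, RT; normalized against uninhibited and no-enzyme wells.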
FBPA Giardia inh – Giardia lamblia aldolase inhibition; AID 2451; actives 0.71% (n = 290,000); purified Giardia FBPA; A8B2U2; Potency, µM (titrated, usually from 59.6 µM), for inactives: at the top dose activity, negative = inhibition, most hits filed as inhibitors; also: potency is read from the fitted curve at half-maximal effect; % is scaled to controls: 0 for no effect and ±100 for the full control effect; nearly all actives have a fitted effect of over 55% in size
Target sequence (A8B2U2 whole entry, looked up): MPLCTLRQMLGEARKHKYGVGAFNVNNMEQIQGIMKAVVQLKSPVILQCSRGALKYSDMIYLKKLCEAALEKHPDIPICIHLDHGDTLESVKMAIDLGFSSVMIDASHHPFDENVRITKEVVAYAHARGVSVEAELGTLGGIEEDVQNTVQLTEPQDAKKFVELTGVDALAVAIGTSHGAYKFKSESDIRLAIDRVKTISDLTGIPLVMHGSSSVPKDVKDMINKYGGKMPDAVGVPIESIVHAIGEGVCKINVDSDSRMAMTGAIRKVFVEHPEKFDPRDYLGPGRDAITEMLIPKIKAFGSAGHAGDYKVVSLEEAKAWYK
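40 nM FBPA preincubated 10 min at RT with compound (up to 57.5 uM final), then substrate plus GAPDH/TPI/NAD/arsenate coupling and diaphorase/resazurin added. Fluorescence read after 20 min at RT, 525/598 nm.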
Sm TGR inh – inhibitors of Schistosoma mansoni thioredoxin glutathione reductase. Q962Y6. actives 3% (n = 360,000). purified TGR, DTNB reduction, TNB absorbance 405 nm. Potency, µM (highest dose often 114 µM), without a hit: at the highest dose activity change, negative = inhibition, hits mostly inhibitors. AID 485364; also: potency is read from the fitted curve at half-maximal effect; % is scaled to controls: 0 for no effect and ±100 for the full control effect; nearly all actives have a fitted effect of over 60% in size
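First, TGR (20 nM dispensed) and NADPH were mixed with compound. Second, a 15 min room-temperature incubation followed. Third, further NADPH and then DTNB were added to start the reaction. Finally, TNB absorbance was monitored kinetically.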
* hit, by the source's call; [ ] = remark or other dose. This excerpt belongs to a sample that is enriched for hits. Unless noted, calls follow the shape of the dose curve; as a rule, active = well fitted curve in the direction sought with a large enough effect; inconclusive = small, poorly fitted or top-dose-only effect, or another doubt; inactive = no such curve, though single readings can be large; an effect the other way counts as inactive or inconclusive.

O=C(c1ccc(Br)cc1)N1CCC(c2nc3ccccc3s2)CC1 was read as TbPYK inhibitor 0% and Sm TGR inh -1%.
`CC(C)(C)OC(=O)N1CCC(CC2CC(c3cccc(Br)c3)=NO2)(C(=O)NCC2CCCCC2)CC1` (stereo not drawn) gave CHX counter 13*, TbPYK inhibitor 3%, Shiga toxin inh 26, LmPK inhibitor -2%, FBPA Giardia inh 10% and Sm TGR inh 16%.
For C=CCNCCCCOc1ccc(OCc2ccccc2)cc1 the results were CHX counter 48*, TbPYK inhibitor 5%, Shiga toxin inh 60*, LmPK inhibitor -7% and FBPA Giardia inh inconclusive.
Screening COc1cc([N+](=O)[O-])ccc1NC(=O)N1CCC2(CC1)Nc1ccccc1-n1cccc12 returned TbPYK inhibitor -2% and Sm TGR inh -3%.
Screening CCCCC(=O)N1C/C=C\C(c2ccc(OC)cc2)N(Cc2ccc(F)cc2)C(=O)C1C (stereo not drawn) returned CHX counter 22, Shiga toxin inh 33 and FBPA Giardia inh -1%.
Cc1ccc(NC(=O)C2C3CC4OC(=O)C2C4C3)cc1Cl (stereo not drawn) was read as CHX counter 6, TbPYK inhibitor 5%, Shiga toxin inh -4, LmPK inhibitor -1%, FBPA Giardia inh 1% and Sm TGR inh -5%.
For O=C(O)c1cc(-c2ccco2)nn1-c1cccc(Cl)c1 the results were CHX counter -1, TbPYK inhibitor -4%, Shiga toxin inh 13, LmPK inhibitor 7%, FBPA Giardia inh -4% and Sm TGR inh 63µM*.
`CCCNC(=O)[C@H](Cc1c[nH]c2ccccc12)NC(=O)c1ccccc1Cl` gave CHX counter 25*, TbPYK inhibitor 2%, Shiga toxin inh 9, LmPK inhibitor -3%, FBPA Giardia inh -4% and Sm TGR inh 4%.
`C=CCN1C(=O)S/C(=C/c2ccsc2)C1=O` gave CHX counter 37*, TbPYK inhibitor -5%, Shiga toxin inh 62*, LmPK inhibitor 0%, FBPA Giardia inh 0% and Sm TGR inh 7%.
`O=C1C(O)=C(O)C(=O)C(O)=C1O` gave TbPYK inhibitor -12% and FBPA Giardia inh 13µM*.
Screening C/C(=N\NC(=O)c1nn(C)c(C)c1Br)c1ccc(NC(=O)c2ccc(C)s2)cc1 returned CHX counter 45*, TbPYK inhibitor 1%, Shiga toxin inh 64*, LmPK inhibitor 2%, FBPA Giardia inh -6% and Sm TGR inh 14%.
Cc1ccc2c(nc3s/c(=C/c4cccs4)c(=O)n32)c1C was read as CHX counter 30*, TbPYK inhibitor -6%, Shiga toxin inh 65, LmPK inhibitor 0%, FBPA Giardia inh 2% and Sm TGR inh -5%.
COC(=O)Cc1ccc(NC(=S)NCCO)cc1 was read as CHX counter 1, TbPYK inhibitor 0%, Shiga toxin inh 2, LmPK inhibitor 5%, FBPA Giardia inh -1% and Sm TGR inh 0%.
Screening COCCNC(=S)NC(=O)c1ccc(C(C)(C)C)cc1 returned CHX counter 59*, TbPYK inhibitor -4%, Shiga toxin inh 96*, LmPK inhibitor -1%, FBPA Giardia inh -13% and Sm TGR inh 40µM*.
COc1ccc2c(c1)Sc1ccccc1N2 was read as CHX counter 31*, TbPYK inhibitor -10%, Shiga toxin inh 29, LmPK inhibitor -14%, FBPA Giardia inh -12% and Sm TGR inh 22µM*.
Screening CC1(C)CC(=O)c2cc(OCC(=O)N3CCCCCC3)ccc2O1 returned CHX counter 57*, TbPYK inhibitor -4%, Shiga toxin inh 80*, LmPK inhibitor -2%, FBPA Giardia inh 3% and Sm TGR inh 5%.
Screening Cn1c(=O)c(=O)n(C)c2cc([N+](=O)[O-])c([N+](=O)[O-])cc21 returned CHX counter -3, TbPYK inhibitor 1%, Shiga toxin inh 3, LmPK inhibitor 3%, FBPA Giardia inh -20% and Sm TGR inh 20µM*.
`COc1ccc(-c2nnc3cccc(Cl)n23)c(OC)c1` gave CHX counter 10*, TbPYK inhibitor 4%, Shiga toxin inh 43*, LmPK inhibitor -6%, FBPA Giardia inh 7% and Sm TGR inh -10%.
Screening C=CCNc1nc(N)c(C(=O)c2ccc3c(c2)OCO3)s1 returned CHX counter 26*, TbPYK inhibitor 2%, Shiga toxin inh 87*, LmPK inhibitor 4%, FBPA Giardia inh -20% and Sm TGR inh -28%.
Screening CCc1cccc(NC(=O)c2ccc(Cn3nc(C)cc3C)o2)c1 returned CHX counter -3, TbPYK inhibitor 2%, Shiga toxin inh 2, LmPK inhibitor 7%, FBPA Giardia inh -2% and Sm TGR inh 5%.
CCCn1cc(S(=O)(=O)c2cc(C)ccc2C)c(=O)c2cc(F)c(N3CCCCCC3)cc21 was read as TbPYK inhibitor -4% and Sm TGR inh -3%.
Screening C/C(=N\n1nnnc1Nc1ccccc1)c1ccc(N)cc1 returned CHX counter 26*, Shiga toxin inh 33, LmPK inhibitor -5%, FBPA Giardia inh -1% and Sm TGR inh 10%.
For O=C1NC(=Nc2ccccc2)S/C1=C\C=C\c1ccco1 the results were CHX counter 4, TbPYK inhibitor -16%, Shiga toxin inh -8, LmPK inhibitor 0%, FBPA Giardia inh inconclusive and Sm TGR inh 11µM*.
NC1=NC2C(N=C(Br)N2[C@@H]2O[C@H]3COP(=O)(O)O[C@@H]3[C@@H]2O)C(=O)N1 (stereo partly drawn) was read as CHX counter 8, Shiga toxin inh -6 and FBPA Giardia inh 1%.
For Cc1nc2c(cc(Oc3ccc(S(=O)(=O)N4CCOCC4)cn3)c3ccsc32)s1 the results were CHX counter 72*, TbPYK inhibitor -8%, Shiga toxin inh 113*, LmPK inhibitor -11%, FBPA Giardia inh inconclusive and Sm TGR inh -15%.
COC(=O)c1ccc(-n2c(/C=C\c3cccc(Br)c3)nc3ccccc3c2=O)cc1 was read as TbPYK inhibitor -4% and Sm TGR inh 2%.
Screening COc1ccc(CNC(=O)Nc2ccc(C)c(C)c2)cc1 returned CHX counter 33*, TbPYK inhibitor 2%, Shiga toxin inh 32, LmPK inhibitor 0%, FBPA Giardia inh -2% and Sm TGR inh 7%.
